# In PubChem BioAssay AID588507 (Broad Institute, 2011):
# Active and inactive are the calls of the source. How the calls were made is not given here.
# Test: compound effect on GFP reporter cells – imaging, dry powder samples, counter-screen for PrP inhibitor project, dose response (AID 588507)
# Conditions: max activity: measured here: maximum activity across titration, at 0.0195 µM
smiles,measurement,value
COc1cc(SC)ccc1C(=O)Nc1nc2ccccc2[nH]1,max activity,451%
same,outcome,inactive
